Screening data deposited in PubChem BioAssay by Broad Institute.
IDE exosite inh – exo-site inhibitors of human IDE, primary screen, biochemical, fluorescence anisotropy, probe displacement. Insulin-degrading enzyme (Homo sapiens), P14735. purified IDE, FL-6b probe fluorescence polarization; hits give low values. z-score at 20 µM. 17,000 tested, 6.3% active;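 active = z-score of -3 or lower, meaning strong loss of probe binding signal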;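 note: His-tagged human IDE residues 42-1019 made in E. coli with 30 nM FL-6b probe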
A number is an active result; . = inactive; ! = not active in a repeat. This excerpt belongs to a sample that is enriched for hits.

SMILES	IDE exosite inh
Cc1ccc(-c2ccc([C@H]3[C@@H](CO)N4C(=O)CN(C(=O)NC(C)C)C[C@@H]34)cc2)cc1	.
O=C1CNC[C@@H]2[C@H](c3ccc(C4=CCCC4)cc3)[C@@H](CO)N12	.
CCC(=O)N1CCCCN2[C@H](C1)[C@H](c1ccc(C#CCOC)cc1)[C@@H]2CO	.
C/C=C/c1ccc([C@H]2[C@@H](CO)N3C(=O)CN(Cc4ccc(C)cc4)C[C@H]23)cc1	.
O=C(NC[C@H]1[C@@H](c2ccccc2)[C@@H](CO)N1Cc1ccccn1)C1CC1	.
CCCNC(=O)N1CC(=O)N2[C@@H](CO)[C@H](c3ccc(C#Cc4cccc(F)c4)cc3)[C@@H]2C1	-9.2
Cc1cccc(-c2ccc([C@@H]3[C@H]4CN(C(=O)CN5CCOCC5)CC(=O)N4[C@H]3CO)cc2)c1	-15
C[C@@H]1CN([C@@H](C)CO)C(=O)c2cc(N(C)C)ccc2O[C@H]1CN(C)Cc1ccc(Oc2ccccc2)cc1	.
COc1ccc(-c2ccc([C@H]3[C@@H](C#N)N(C(=O)c4cccc(F)c4)[C@H]3CO)cc2)cc1	.
CN1C(=O)c2cc(NC(=O)c3ccno3)ccc2OC[C@H]2O[C@@H](CC(=O)Nc3ccccc3)CC[C@@H]21	.
O=C(c1cccc(F)c1)N1CC(=O)N2[C@H](C1)[C@@H](c1ccc(-c3cccnc3)cc1)[C@@H]2CO	.
Cc1ccc(S(=O)(=O)Nc2ccc3c(c2)CC(=O)N([C@@H](C)CO)C[C@H](C)[C@H](CN(C)S(=O)(=O)c2ccccc2)O3)cc1	.
C[C@@H]1CCCCO[C@@H](CN(C)Cc2ccc(C(=O)O)cc2)[C@H](C)CN([C@H](C)CO)C(=O)c2cc(N(C)C)ccc2O1	.
CCS(=O)(=O)Nc1ccc2c(c1)C(=O)N(C)[C@@H]1CC[C@@H](CC(=O)N[C@@H]3CCN(Cc4ccccc4)C3)O[C@H]1CO2	.
N#C[C@H]1[C@H](c2ccc(-c3ccccc3F)cc2)[C@@H](CO)N1C(=O)C1CC1	-4.5
O=C(Nc1ccccc1F)N1CCCCN2[C@H](CO)[C@@H](c3ccc(C#Cc4cccnc4)cc3)[C@@H]2C1	.
CC(=O)NC[C@H]1[C@H](c2ccc(C3=CCCC3)cc2)[C@@H](CO)N1Cc1cccnc1	.
C/C=C/c1ccc([C@H]2[C@H]3CN(C(=O)Nc4ccc(OC)cc4)CC(=O)N3[C@H]2CO)cc1	-5.1
CC[C@H]1C/C=C\C[C@H](c2ccc(OC)cc2OC)NC(=O)[C@H](C)CC(=O)N1	.
Cc1cccc(-c2ccc([C@@H]3[C@@H](CO)N4CCCCN(CCC(F)(F)F)C[C@@H]34)cc2)c1	.
CC(C)NC(=O)N1[C@H](C#N)[C@@H](c2ccc(C#CC3CC3)cc2)[C@@H]1CO	.
N#C[C@@H]1[C@H](c2ccc(-c3ccccc3F)cc2)[C@@H](CO)N1C(=O)C1CC1	.
O=C(c1ccc(F)cc1)N1CC(=O)N2[C@H](CO)[C@@H](c3ccc(C#CCC4CCCC4)cc3)[C@H]2C1	.
O=C(c1ccccc1)N1CC(=O)N2[C@H](C1)[C@@H](c1ccc(C#CCC3CCCC3)cc1)[C@@H]2CO	.
CCN1CC(=O)N2[C@H](CO)[C@@H](c3ccc(-c4cccnc4)cc3)[C@H]2C1	.
SMILES	IDE exosite inh
C/C=C/c1ccc([C@H]2[C@H]3CN(Cc4ccc(C(=O)OC)cc4)CC(=O)N3[C@H]2CO)cc1	.
CCCC#Cc1ccc2c(c1)[C@@H]1[C@@H](CCN1S(=O)(=O)c1ccccc1C)[C@@H](CO)N2	.
O=C(Nc1ccc(F)cc1)N1CC(=O)N2[C@H](CO)[C@@H](c3ccc(Br)cc3)[C@@H]2C1	.
COc1cc(CN2[C@@H]3CNC[C@H]2C3c2ccc(-c3cccc(C)c3)cc2)cc(OC)c1 (some centres not stated)	-7.2
CO[C@H]1CN(C)C(=O)c2ccc(NS(=O)(=O)c3ccc(C)cc3)cc2OC[C@H](C)N(C)C[C@@H]1C	.
O=C(C[C@@H]1CC[C@@H]2[C@H](COC[C@@H](O)CN2Cc2cccc(Cl)c2)O1)NCc1cccc(F)c1	.
CC(C)C#Cc1ccc([C@@H]2[C@H]3CN(C(=O)C4CCCCC4)CC(=O)N3[C@H]2CO)cc1	.
C[C@@H]1CN([C@@H](C)CO)C(=O)c2cc(N(C)C)ccc2O[C@@H]1CN(C)Cc1ccc(Oc2ccccc2)cc1	.
COc1cccc(-c2ccc(C3[C@@H]4CN(Cc5cccc(F)c5)C[C@H]3N4)cc2)c1 (some centres not stated)	.
O=C(CCN1CCCCC1)N[C@H]1CC[C@@H](CC(=O)N2CCC(Cc3ccccc3)CC2)O[C@@H]1CO	.
COc1cc(CN2CC3(CCN(S(=O)(=O)c4cn(C)cn4)CC3)c3c(n(C)c4cc(OC)ccc34)[C@@H]2CO)cc(OC)c1	.
Cc1cccc(-c2ccc([C@H]3[C@H](CO)N4C(=O)CN(C(=O)CN5CCOCC5)C[C@@H]34)cc2)c1	-6.3
CC(=O)N(CC(C)C)C[C@H]1[C@@H](c2ccc(C3=CCCC3)cc2)[C@@H](CO)N1C(C)=O	.
COc1cccc(-c2ccc([C@H]3[C@H](CO)N4CCCCN(CC5CC5)C[C@@H]34)cc2)c1	.
Cn1cnc(S(=O)(=O)N2CCCCN3[C@H](CO)[C@@H](c4ccc(-c5cccc(F)c5)cc4)[C@@H]3C2)c1	-3.7
COc1cccc(C#Cc2ccc([C@H]3[C@H]4CN(C(=O)c5ccccc5)CC(=O)N4[C@H]3CO)cc2)c1	.
COc1cccc(S(=O)(=O)N[C@H]2CC[C@@H](CC(=O)NC3Cc4ccccc4C3)O[C@H]2CO)c1	.
O=C(c1cnccn1)N1CC(=O)N2[C@H](CO)[C@@H](c3ccc(C#CCc4ccccc4)cc3)[C@H]2C1	.
O=C(CC1CC1)N1CC(=O)N2[C@@H](CO)[C@H](c3ccc(C#Cc4ccc(F)cc4)cc3)[C@@H]2C1	.
N#C[C@H]1[C@@H](c2ccccc2C2=CCCC2)[C@@H](CO)N1C(=O)C1CCC1	.
O=C([C@H]1[C@H](CO)[C@H]2Cn3c(ccc(C4=CCCC4)c3=O)[C@@H]1N2C(=O)c1cccnc1)N1CCOCC1	.
CC(=O)N1CCCCN2[C@H](C1)[C@@H](c1ccc(C#Cc3ccccc3F)cc1)[C@@H]2CO	-4.5
COc1cccc(C#Cc2ccc([C@@H]3[C@@H](CO)N4C(=O)CN(C(=O)Cc5ccccc5)C[C@H]34)cc2)c1	.
OC[C@@H]1[C@@H](c2ccc(C#CC3(O)CCCC3)cc2)[C@H]2CN(Cc3cccnc3)CCCCN12	.
C[C@@H]1CN([C@@H](C)CO)C(=O)c2cc(NC(=O)CCCN(C)C)ccc2O[C@@H]1CN(C)Cc1ccc(Cl)c(Cl)c1	.
SMILES	IDE exosite inh
COc1ccc(-c2ccc([C@H]3[C@H](CO)N4C(=O)CNC[C@@H]34)cc2)cc1	.
COc1cccc(C#Cc2ccc([C@@H]3[C@@H](CO)N4C(=O)CN(C(C)=O)C[C@H]34)cc2)c1	.
COc1cccc(C(=O)Nc2ccc3c(c2)C(=O)N(C)[C@H]2CC[C@@H](CC(=O)N[C@@H](C)c4ccccc4)O[C@H]2CO3)c1	-3.32
O=C(CC1CC1)N1CC(=O)N2[C@H](CO)[C@H](c3ccc(C#Cc4ccccc4)cc3)[C@H]2C1	-16
O=C(NC1CCCCC1)N1CC(=O)N2[C@H](CO)[C@H](c3ccc(-c4cccc(F)c4)cc3)[C@@H]2C1	.
COc1cccc(-c2ccc([C@H]3[C@H]4CN(CC5CC5)CCCCN4[C@H]3CO)cc2)c1	-4.09
